Laboratory results published in PubChem BioAssay AID687031 (Broad Institute, 2013).
The campaign covered roughly 1,400 compounds. About 50 (4%) were called active.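 The calls were made as follows: active = fitted curve reaches 30% CPE protection at or below the top valid dose, with every test run called active; inconclusive = test runs disagree, some active and some not; inactive = every test run inactive, including effects in the wrong direction.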 A selection follows. Potency and affinity values are given separately.

Assay: Dengue virus 2 cytopathic effect protection, dose response, BHK-21 cells, ATP luminescence, cherry-pick (AID 687031)
Details: BHK-21 DENV2 CPE protection, 5 d; series mostly up to 19.5 µM

outcome, inactive:
Cc1ccc(-c2nc(N3CCN(C)CC3)c3ccccc3n2)cc1
COc1ccc(/C=N/NC(=O)c2nc(-c3ccccc3)n(-c3ccccc3)n2)cc1OC
CCCNC(=O)C[C@H]1CC[C@@H]2[C@H](COC[C@H](O)CN2C(=O)CC)O1
CCNC(=O)C[C@H]1CC[C@H]2[C@@H](COC[C@H](O)CN2C(=O)c2cccnc2)O1
Cc1ccc(SCCN2CCC(NC(=O)OCc3ccccc3)CCC2=O)cc1 (stereo not given)
Cc1ccc(S(=O)(=O)Nc2ccc3c(c2)C(=O)N([C@@H](C)CO)C[C@@H](C)[C@H](CN(C)S(=O)(=O)c2ccc(Cl)cc2)OCCCC[C@@H](C)O3)cc1
CCc1cc(=O)oc2cc(OCC(=O)NC3CC(C)(C)NC(C)(C)C3)ccc12
Cc1cc(OCC(=O)NC2CC(C)(C)NC(C)(C)C2)c(C)cc1Br
CC1(C(=O)NCc2ccccc2)CN(S(C)(=O)=O)CC(=O)N1CCc1ccc(O)cc1 (stereo not given)
CC(C)CC1NC(=O)c2ccccc2-n2c1nc1ccccc1c2=O (stereo not given)
Cc1ccc(S(=O)(=O)N(C)CC(=O)Oc2ccc(-c3nnco3)cc2)cc1
N#Cc1cc2cc3c(cc2nc1Cl)OCCO3
CCN(CC)C1CCN(Cc2c(C(=O)N3CCCCCCC3)nc3ccc(Cl)cn23)C1 (stereo not given)
O=C(CN1CCc2cc3c(cc2C1)OCCCO3)Nc1ccccc1
CN(C)CCCNc1cc(O)c2ncccc2c1
C/C=C/c1ccc([C@@H]2[C@@H](CO)N(C(C)=O)[C@@H]2CNC(=O)CC2CC2)cc1
O=C(NCC1CC1)c1onc(CSc2ccc(F)c(F)c2)c1C(=O)NCC1CC1
COc1cc(C)nc(N2CCC(C(=O)NCC3CCCO3)CC2)n1 (stereo not given)
O=C(NCCS(=O)(=O)N1CCN(c2ccccc2)CC1)C1CC1
O=C(CCc1nnc(Cc2c[nH]c3ccccc23)o1)NCCC1CCCCO1 (stereo not given)
COc1ccc(S(=O)(=O)N2CCCCC2c2cc(C(=O)Nc3ccccc3)no2)cc1 (stereo not given)
COC(=O)N1CCCCC1c1cc(C(=O)Nc2ccccc2Cl)no1 (stereo not given)
Cc1ccc([C@H]2C[C@@H](n3cc(-c4ccc(F)cc4)nn3)[C@H](O)CN2C(=O)c2cccs2)cc1
CCC(=O)N1CC[C@@H]2[C@@H](CO)Nc3ccc(-c4ccc(OC)cc4)cc3[C@@H]21
O=C(O)c1ccc(CNC(=O)C2CCCN2C(=O)OCc2ccccc2)cc1 (stereo not given)
O=C(NCc1ccccc1)c1ccccc1
Cc1ccc(OCc2nnc(SCc3cc(=O)[nH]c4ccccc34)n2-c2ccccc2)cc1
CO[C@@H]1CN(C)C(=O)c2ccc(NC(=O)Nc3cc(F)ccc3F)cc2OC[C@@H](C)N(C(=O)c2ccccn2)C[C@H]1C
CC1=C(C(=O)N(C)C)CC(CC(=O)NC2CCCCC2)C(=O)N1Cc1ccc(C(C)(C)C)cc1 (stereo not given)
CN(CC(=O)Nc1cccc(F)c1)C(=O)c1ccccc1CCc1ccccc1
C[C@H](CO)N1C[C@H](C)[C@@H](CN(C)C(=O)C2CC2)Oc2cc(C#Cc3ccccc3)ccc2S1(=O)=O
COc1cc(C)ccc1OCc1cc(C(=O)NCCN2CCCC(O)C2)no1 (stereo not given)
Cc1cc(OCc2cc(C(=O)N(C)C(C)c3ccccn3)no2)cc(C)c1Cl (stereo not given)
Cc1c(C(=O)N2CCCC2)oc2ccc(Br)cc12
C[C@@H]1CN([C@H](C)CO)C(=O)Cc2cc(NC(=O)CCCCCC(=O)Nc3ccccc3N)ccc2O[C@@H]1CN(C)Cc1ccc(C(F)(F)F)cc1
Cc1ccc(S(=O)(=O)NC(=O)C2(C)CCN2C(=O)Cc2cccs2)cc1 (stereo not given)
C[C@H](NC(=O)c1ncn(Cc2ccccc2)c1C(=O)N[C@@H](C)c1ccccc1)c1ccccc1
C[C@H](CO)N1C[C@H](C)[C@H](CN(C)C(=O)Nc2ccc(C(F)(F)F)cc2)OCCCC[C@H](C)Oc2ccc(NS(=O)(=O)c3ccc(F)cc3)cc2C1=O
O=S(=O)(c1ccc(F)cc1)N1CC[C@@H]2[C@H]1c1cc(-c3ccc(F)cc3)ccc1N[C@@H]2CO
CCC(=O)N1CC[C@@H]2[C@H](CO)Nc3ccc(-c4cccc(C#N)c4)cc3[C@@H]21
COc1cccc(C(O)c2nc(-c3cc(F)cc(F)c3)cs2)c1 (stereo not given)
CC(NC(=O)CCc1ccccc1)c1ccc2c(c1)OCO2 (stereo not given)
CC(CNC(=O)Cn1ccc(NC(=O)OCc2ccccc2)nc1=O)c1ccccc1 (stereo not given)
CCCCCCN1CCN(C2CN(Cc3ccc(F)cc3)S(=O)(=O)C2)CC1 (stereo not given)
O=C(c1cnccn1)N1CC[C@@H]2[C@@H](CO)Nc3ccc(-c4ccccc4F)cc3[C@@H]21
Nc1c(-c2ccccc2)nc2ncccn12
CCCc1cc(=O)oc2c(C)c(OCC(=O)N3C[C@H]4C[C@@H](C3)c3cccc(=O)n3C4)ccc12
CCOc1ccc(/C=N/NC(=O)c2ccccc2O)cc1CN1CC2CC(C1)c1cccc(=O)n1C2 (stereo not given)
COc1ccc(NS(=O)(=O)c2cccs2)cn1
COc1cccc(OC)c1Nc1nc(C)nc2c1nnn2Cc1ccccc1Cl
